DAGLB inhibitor: DAGLB lipase inhibitors, primary screen, biochemical, fluorescence, HTS. HEK293T DAGLB membrane lysate, EnzChek fluorogenic substrate. inhibition, % at 5.17 µM. 340,000 compounds, 0.059% hits; in the data active = inhibition above about 34%;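 also: 0% = enzyme with vehicle and 100% = wells lacking enzyme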
Target sequence (Q8NCG7 whole entry, looked up): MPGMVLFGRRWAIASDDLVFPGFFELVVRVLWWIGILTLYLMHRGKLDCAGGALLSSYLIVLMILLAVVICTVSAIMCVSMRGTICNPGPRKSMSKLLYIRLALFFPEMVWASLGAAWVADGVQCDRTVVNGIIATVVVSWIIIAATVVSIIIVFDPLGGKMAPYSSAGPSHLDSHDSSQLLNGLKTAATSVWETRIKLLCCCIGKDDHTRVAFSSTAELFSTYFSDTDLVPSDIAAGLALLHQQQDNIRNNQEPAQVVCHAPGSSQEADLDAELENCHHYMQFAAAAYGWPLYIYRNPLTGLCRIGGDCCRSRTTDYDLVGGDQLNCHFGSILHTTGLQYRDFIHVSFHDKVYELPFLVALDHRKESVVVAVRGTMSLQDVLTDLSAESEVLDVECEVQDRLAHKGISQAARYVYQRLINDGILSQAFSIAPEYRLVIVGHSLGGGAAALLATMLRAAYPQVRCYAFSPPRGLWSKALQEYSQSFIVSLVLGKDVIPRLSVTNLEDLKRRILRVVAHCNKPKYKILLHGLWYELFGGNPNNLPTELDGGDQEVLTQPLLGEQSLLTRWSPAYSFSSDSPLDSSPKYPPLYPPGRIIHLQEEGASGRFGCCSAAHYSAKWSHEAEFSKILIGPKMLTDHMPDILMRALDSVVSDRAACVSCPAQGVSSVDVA
MsrA inh: bovine MsrA enzyme inhibitors, primary screen, biochemical, absorbance, HTS | purified bovine MsrA, absorbance read-out | AID 651718, 2012 | 360,000 compounds, 0.75% hits | inhibition, % at 15.5 µM; in the data active = inhibition above about 4.5%;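 also: 0% = vehicle wells with enzyme and 100% = reference inhibitor wells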
rCAG binder: binders of r(CAG) RNA repeats, primary screen, biochemical, fluorescence; r(CAG) RNA repeat, TO-PRO-1 dye displacement fluorescence; inhibition, % at 3 µM; 370,000 compounds, 1.3% hits; AID 651821, 2012;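 active = inhibition above the plate cutoff, the mean of all test compounds on that plate plus 3 SD, cut at about 35% in these data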;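 also: 0% = DMSO alone and 100% = 100 µM mitoxantrone as full dye displacement; higher means more dye released from RNA so lower well fluorescence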
NadD inh: inhibitors of S. aureus NadD, primary screen, biochemical, colorimetric, uHTS | inhibition, % at 20 µM | AID 602399, 2012 | purified NadD enzyme, colorimetric absorbance read-out | 360,000 compounds, 0.78% hits | Nicotinate-nucleotide adenylyltransferase NadD (Staphylococcus aureus N315); in the data active = inhibition above about 26%
MsrA act: bovine MsrA enzyme activators, primary screen, biochemical, absorbance, HTS | Methionine sulfoxide reductase A (Bos taurus) | AID 602163, 2012 | activation, % at 10.6 µM | purified bovine MsrA, absorbance read-out | 360,000 compounds, 0.3% hits; in the data active = activation above about 7.5%;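 also: 0% = vehicle and 100% = reference activator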
DSG3 Ab inh: inhibitors of pemphigus antibody binding to DSG3, primary screen, biochemical, bead-based, flow cytometry, scFv-GFP. Desmoglein-3 (Homo sapiens), P32926. DSG3-coupled beads, scFv-anti-DSG3-GFP binding; active compounds read low. binding (percent of control), % at 10 µM. 310,000 compounds, 0.48% hits. AID 588358, 2011;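 active = binding more than 3 SD below its plate's average and above zero; inconclusive = below that plate limit but binding exactly zero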;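 also: hits lower antibody fragment binding to DSG3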
rCAG binder conf: small molecules binding CAG repeat RNA – biochemical, fluorescence, confirmation. inhibition, % at 3 µM. 4,300 compounds, 70% hits. r(CAG) RNA repeat, TO-PRO-1 dye displacement fluorescence. shares compounds with rCAG binder;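 active = inhibition above a per-plate cutoff, the mean inhibition of sample wells plus 3 SD, cut at about 35% in these data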;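 also: loss of TO-PRO-1 fluorescence as compound displaces dye from 1x1 AA loop RNA; 0% = DMSO only wells and 100% = 100 µM mitoxantrone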
DNA CAG counter: displacement of TO-PRO-1 from CAG DNA duplex, counter-screen for rCAG RNA repeat binder project, biochemical, fluorescence, TO-PRO-1 dye, d(CAG) DNA oligo; d(CAG) DNA oligo TO-PRO-1 dye displacement; shares compounds with rCAG binder; inhibition, % at 3 µM; 4,300 compounds, 94% hits;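 active = inhibition above its plate's cutoff, the mean test-well inhibition plus 3 SD, cut at about 4.8% in these data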;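 also: 0% = DNA dye mix with DMSO and 100% = 100 µM mitoxantrone; hits displace the dye from DNA and so lower well fluorescence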
* = called active by the depositor; ? = inconclusive; nt = no result shown. Only some compounds are listed: those with a hit (about 3.2% of all), similar ones and a draw of the others.

SMILES	DAGLB inhibitor	MsrA inh	rCAG binder	NadD inh	MsrA act	DSG3 Ab inh	rCAG binder conf	DNA CAG counter
COc1ccc(-c2cc3ccccc3oc2=O)cc1	-2	1	0	-12	-3	102	nt	nt
COC(=O)c1c(NC(=O)/C=C/C(=O)O)sc(C)c1-c1ccc(C)c(C)c1	11	1	37*	0	-5	88	36*	9.1*
N#C/C(=C\c1c[nH]c2ccccc12)C(=O)NC1CC1	5	1	54*	-2	-4	137	1	1
Cc1cc(C)cc(OCCCN2CCC(C(O)(c3ccccc3)c3ccccc3)CC2)c1	nt	0	1	nt	nt	nt	nt	nt
COc1ccccc1C(=O)NNC(=O)CN(C)S(=O)(=O)c1ccc(Cl)cc1	-5	-1	2	2	-1	101	nt	nt
COc1ccc(S(=O)(=O)C(C#N)c2nc3ccccc3nc2N2CCCC(C)C2)cc1 (stereo unspecified)	6	1	68*	3	-3	110	68*	35*
COc1cccc(C(=O)Oc2ccc(/C=N/Nc3ccc(C(=O)O)cc3)cc2OC)c1	3	4.6*	70*	5	-5	106	67*	25*
CCOc1ccc(-n2c(=S)sc3c(=O)[nH]c(SCC(=O)C(C)(C)C)nc32)cc1	11	0	37*	14	-4	101	66*	30*
O=C(O)c1ccc(CNS(=O)(=O)c2ccc(Oc3ccccc3Cl)cc2)cc1	-2	2	39*	-4	-3	107	28	6.6*
CC(C)C1Nc2ccc(C(=O)O)cc2C2C=CCC21 (stereo unspecified)	2	0	56*	1	-6	101	29	7.3*
CN(CCc1ccccn1)C(=O)c1ccc(Sc2ccccc2Cl)c([N+](=O)[O-])c1	nt	nt	0	nt	nt	nt	nt	nt
O=C(Nc1ccccc1C(=O)O)c1cccc(C(=O)Nc2ccccc2C(=O)O)c1	11	1	50*	-2	-5	104	42*	9.1*
Cc1c(Br)cc(-c2nnco2)cc1Br	-10	2	40*	-4	-3	98	4	1
COc1cccc(/C=N/NC(=S)Nc2cccc(C(=O)O)c2)c1	-2	3	10	-2	-5	97	nt	nt
Cc1ccc(S(=O)(=O)N2CC(C(=O)O)=CC[C@H]2c2ccc(Cl)cc2)cc1	1	0	37*	4	-2	107	16	4
COc1cc2c(cc1OC)-c1cc(NC3CCCCCC3)nc(=O)n1CC2	1	1	-1	5	-7	102	nt	nt
CCOC(=O)CSc1nc2c(sc(=S)n2-c2ccc(OCC)cc2)c(=O)[nH]1	3	1	43*	-2	-3	103	39*	10*
O=C(O)c1ccc(Nc2nc3ccccc3nc2NS(=O)(=O)c2ccc(F)cc2)cc1	10	2	41*	6	-4	nt	53*	21*
CC(C)N=c1scc(-c2cccs2)n1/N=C/c1ccc(O)c(O)c1O	11	1	46*	31*	-1	nt	56*	31*
COc1ccc(NC(=O)Nc2nc(C(N)Cc3ccc(C(F)(F)F)cc3)cs2)cc1 (stereo unspecified)	nt	-2	37*	7	-3	nt	17	2
Cc1cc(C(=O)O)ccc1-n1c(C)cc(C=C2C(=O)c3ccccc3C2=O)c1C	4	3	43*	5	0	104	41*	11*
CCc1nnc(NS(=O)(=O)c2ccc(NC(=O)c3ccc(Br)cc3)cc2)s1	8	0	60*	-3	-4	88	53*	13*
COc1ccc(OC)c(CN2C(=O)CCCCC2(C)c2nnnn2C2CCCC2)c1 (stereo unspecified)	nt	nt	2	nt	nt	nt	nt	nt
COc1ccc(-n2c(NC(=O)c3ccco3)c(C#N)c3nc4ccccc4nc32)cc1	2	2	53*	6	-9	98	43*	13*
CC(=O)Nc1cc(-c2ccsc2)cn2c(-c3ccc(F)cc3)cnc12	nt	1	11	1	-4	nt	nt	nt
SMILES	DAGLB inhibitor	MsrA inh	rCAG binder	NadD inh	MsrA act	DSG3 Ab inh	rCAG binder conf	DNA CAG counter
Cc1ccc(S(=O)(=O)Nc2nc(-c3ccccc3)cs2)cc1	7	1	40*	-1	-2	114	26	6.1*
COc1cccc(-c2nc(-c3ccccc3)c(-c3ccccc3)[nH]2)c1OCC(=O)O	12	1	64*	8	-4	104	61*	19*
O=C(C=Cc1ccco1)c1ccc2ccccc2c1	-2	1	38*	19	-6	89	16	10*
COC(=O)c1sc2nc(-c3ccco3)ccc2c1N	2	2	50*	10	-4	101	23	12*
O=C(NN1C(=O)/C(=C/c2cccc(O)c2)SC1=S)c1ccccc1O	7	2	75*	-1	-10	94	51*	16*
C[C@H](c1ccccc1)N1C[C@@H](COCc2ccccc2)Oc2cccc(N3CCCCC3)c2S1(=O)=O	nt	0	5	nt	nt	nt	nt	nt
CCOc1ccc(-c2cccc(NS(=O)(=O)c3cc([N+](=O)[O-])ccc3C)c2)nn1	1	1	38*	5	-2	94	43*	13*
Cc1cc(NS(=O)(=O)c2ccc(NC(=O)CSc3nnc(-c4ccccn4)n3-c3ccccc3)cc2)nc(C)n1	nt	nt	22	nt	nt	nt	nt	nt

From PubChem BioAssay
